Source: PubChem BioAssay (Sanford-Burnham Center for Chemical Genomics)
CRFBP-R2 block: antagonists of CRF-BP/CRF-R2 complex, primary screen, cell-based, HEK293, calcium dye fluorescence, uHTS; inhibition, % at 11.8 µM; 0.59% of 350,000 active; CRF-induced calcium fluorescence;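 active = inhibition of the ligand-induced calcium signal above about 50% at the single tested concentration, limit read from the data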
CRFR2-BP ag: agonists of CRF-BP/CRF-R2 complex, primary screen, cell-based, HEK293, calcium dye fluorescence, uHTS. calcium dye fluorescence (FLIPR); percent of saturating CRF peptide response. activation, % at 13.2 µM. 0.46% of 350,000 active. AID 588473, 2011;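 active = activation of at least 50%, plus an integration ratio under a set limit after plate pattern correction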;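 also: plate controls were neutral control wells without compound for no effect and CRF at EC100 for full effect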
iPSC survival up: enhancers of single-cell hiPSC survival, primary screen, ATPlite luminescence; 100% = ROCK inhibitor wells, 0% = DMSO; 0.044% of 360,000 active; survival enhancement, % at 20 µM; in the data active = survival enhancement above about 18%;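 also: cells exposed to compounds for 16 hours before the ATP read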
SKN-1 inh: suppressors of acrylamide-induced Pgst-4::GFP reporter in worms, primary screen, SKN-1 inhibitor project, whole organism, uHTS, GFP/RFP fluorescence ratio, strain VP596. inhibition, % at 21.8 µM. C. elegans VP596 Pgst-4::GFP/RFP ratio, 24 h. 0.49% of 360,000 active;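 active = interference check ratio from 0.5 to 1.5 plus GFP to RFP signal ratio inhibition reaching or exceeding a fixed threshold, cut at about 30% in these data, passing the limit was not always enough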
TAG inh: inhibitors of triacylglycerol accumulation, primary screen, cell-based, uHTS, fluorescence, H9c2; H9c2 cells, Nile Red lipid (TAG) fluorescence; cells loaded with 200 µM oleic acid; inhibition, % at 12.5 µM; 0.66% of 230,000 active; AID 651582, 2012;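 active = pattern-corrected inhibition of lipid staining of at least 50% with the nuclear-stain viability signal not falling by more than 50%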;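 also: 0% = DMSO wells and 100% = triacsin C control wells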
H9c2 protect: cardioprotection against H2O2-induced cell death, primary screen, uHTS, H9c2 cells, ATPLite luminescence; H9c2 cardiomyocytes, H2O2 injury protection, 2 h; protection from H2O2 cell death, % at 20 µM; 0.63% of 360,000 active;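 active = compounds giving at least 50% protection of heart cells from peroxide-induced death in the single-dose screen, raw or plate-pattern-corrected value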;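 also: 0% = DMSO wells with peroxide and 100% = DMSO wells without peroxide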
Starred values were filed as active, the others as inactive; · = no result shown. Hits are enriched below; roughly 2.5% of the tested compounds scored in any of these assays.

SMILES	CRFBP-R2 block	CRFR2-BP ag	iPSC survival up	SKN-1 inh	TAG inh	H9c2 protect
O=c1sc2ccccc2n1CCOc1ccccc1	36.3	-2.5	-0.5	12.6	·	-4.3
CCCS(=O)(=O)NC(=O)C1(C)CCCN(C(=O)c2ccc3ccccc3n2)C1 (stereo unspecified)	·	·	2.3	11.0	9.4	-1.9
Cc1ccc(CN2CC(N3CC=CC3)CS2(=O)=O)cc1 (stereo unspecified)	·	·	1.7	2.1	·	0.5
CCOc1ccc(C2C(C#N)=C(N)SC(N)=C2C#N)cc1OCC	-27.9	7.3	-0.6	10.0	-9.1	4.4
Cc1cc(C)n2nc(/C(C#N)=C/c3ccccc3)c(C#N)c2n1	98.8*	1.8	5.1	0.4	-20.4	34.1
O=C(/C=C\Nc1ccc(Br)cc1)c1cccnc1	-1.7	-0.3	-2.9	86.5*	7.4	-14.8
COc1ccc(-c2nc3c4ccccc4[nH]c(=O)n3n2)cc1	-21.0	0.3	0.1	-12.5	8.1	28.9
Clc1ccc(-c2csc(N/N=C/c3ccco3)n2)cc1	-13.9	-1.5	1.3	90.7*	46.4	3.4
O=C(O)CSc1c(-c2ccccc2)c2cc(Cl)ccc2[nH]c1=O	-0.8	0.5	-0.3	-2.7	-6.1	-8.6
O=C(CN1CCN(c2ccccn2)CC1)Nc1ccc([N+](=O)[O-])cc1C(=O)Nc1ccccc1F	5.3	0.4	0.9	-7.5	6.6	62.9*
CN1CCc2c(sc(NC(=O)c3ccc(S(=O)(=O)N4CCCCCC4)cc3)c2C(N)=O)C1	-146.0	126.7*	2.4	11.6	0.7	1.3
CCc1ccccc1Oc1nc(NCc2ccccc2)nc2ccsc12	·	·	3.2	11.1	2.8	-11.9
CCC(C)(C)c1ccc(OCCCC[n+]2ccccc2)c(C(C)(C)CC)c1	·	·	-4.0	-4.0	52.1*	-10.8
Cc1nn2c(-c3cccc(NC(=O)c4ccco4)c3)nnc2c2ccccc12	0.1	-0.8	0.4	16.9	21.8	80.2*
COc1ccc(C(C(=O)Nc2c(C)cccc2C)n2c(=O)c(-c3ccco3)nc3ccccc32)cc1 (stereo unspecified)	·	·	·	22.4	·	·
Cc1ccc(S(=O)(=O)N(CC(=O)NCc2ccco2)Cc2ccccc2F)cc1	89.4*	-2.4	-3.8	-18.4	-14.6	11.4
CCCCOC(=O)Nc1ccc(N2CCCCC2)cc1	-8.0	-1.4	-0.7	45.5*	·	-8.9
CCO[C@@H]1OC(C(=O)N2CCN(C)CC2)=C[C@H](C(C)(C)C)[C@H]1CCCO	3.6	2.1	·	·	·	·
O=S(=O)(c1cccc(F)c1)N1CCN(c2nc(-c3cccnc3)nc3ccccc23)CC1	-14.6	0.1	0.0	9.8	7.8	59.1*
Cc1ccc(S(=O)(=O)NCC(=O)N(CC(=O)NCc2ccco2)Cc2ccccc2)cc1	-56.0	55.1*	-0.3	2.4	·	2.5
O=C(Nc1ccc(F)cc1)C(c1ccccc1)N1CCN(c2cccc(C(F)(F)F)n2)CC1 (stereo unspecified)	·	·	·	3.9	·	·
O=c1c2ccccc2nnn1Cc1ccc(Br)cc1	8.4	-0.7	-0.2	36.1*	4.0	4.0
Cc1ccccc1NC(=O)Cc1nc(COC(=O)c2cccc([N+](=O)[O-])c2)cs1	24.2	-1.6	1.2	-11.6	-8.2	-3.3
COC(=O)Cc1n[nH]c(=O)c2ccccc12	-6.5	-0.1	3.9	-3.3	·	59.2*
COc1ccc(N=Nc2ccc3ccccc3c2)c(O)c1	4.5	-0.9	-0.5	32.6*	·	-19.0
COc1cc(/C=C(\C#N)c2nc3ccccc3o2)ccc1O	-96.6	155.4*	-0.5	0.6	-0.1	-4.5
COc1ccc(C(N)c2csc(Nc3ccc(C(=O)NCCCO)cn3)n2)cc1 (stereo unspecified)	·	·	-0.1	9.5	0.0	2.4
CCCn1cc(S(=O)(=O)c2ccccc2)c(=O)c2cc(OCC)ccc21	74.6*	1.1	1.3	7.5	·	-1.6
